Test results taken from PubChem BioAssay.
Activity calls are given as the source filed them.

Assays:
[1] = tested on: Wnt5a (protein binding on small-molecule microarray); assay: Wnt5a binders on small-molecule microarray, primary screen, biophysical, 635/667 nm fluorescence (AID 1142); settings: 635 nm fluorescence, higher = more signal;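 further: fluorescence read at 667 nm with signal to noise per printed feature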
[2] = cell viability in Huh7 cells, primary screen, cytotoxicity control for HCV replication inhibitor project, CellTiter-Glo luminescence, basal, 48 h (AID 1143); settings: Huh7 HCV replicon, higher = more signal, called active from +8 up or from −8 down;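 further: Huh7 hepatoma cells carrying a hepatitis C replication reporter with no stimulus; test concentration not given here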
[3] = CREB reporter modulators without forskolin, primary screen, cell-based, PC12, CRE-LacZ reporter, unstimulated (AID 1145); settings: no forskolin, luminescence, 4.5 h, higher = more signal, called active from +8 up or from −8 down
[4] = CREB reporter modulators under forskolin, primary screen, cell-based, PC12, CRE-LacZ reporter, forskolin-stimulated (AID 1146); settings: luminescence, 4.5 h, higher = more signal, called active from +8 up or from −8 down;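 further: PC12 cells with 6xCRE LacZ reporter stimulated by forskolin 10 µM; beta-galactosidase reporter signal reflecting CREB driven transcription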
[5] = molecular target: Streptavidin (Streptomyces avidinii) (UniProt P22629); assay: streptavidin binders on small-molecule microarray, primary screen, artefact control for SMM compound annotation, biophysical, 635/667 nm fluorescence (AID 1147); settings: streptavidin binding, higher = more signal;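 further: signal reflects streptavidin binding to arrayed compounds as a control protein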
Chain of Streptavidin (Streptomyces avidinii) (P22629 whole entry, looked up): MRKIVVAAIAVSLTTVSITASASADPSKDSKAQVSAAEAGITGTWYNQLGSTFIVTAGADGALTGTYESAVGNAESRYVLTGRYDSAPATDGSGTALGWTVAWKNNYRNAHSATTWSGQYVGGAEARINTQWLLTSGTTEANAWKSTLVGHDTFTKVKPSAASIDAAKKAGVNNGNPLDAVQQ

[6] = small-molecule binders of probe aInhba, primary screen, biochemical, small-molecule microarray, 635/667 nm fluorescence (AID 1148); settings: higher = more signal;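 further: score merges 667nm spot fluorescence with signal-to-noise for antibody binding to printed compounds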
Torsin-1A (Homo sapiens) [7] = molecular target: Torsin-1A (Homo sapiens) (UniProt O14656); assay: torsin A binders from cell lysate, primary screen, small-molecule microarray, wild-type, 635/667 nm (AID 1149); settings: COS7 hTOR1A-WT lysate, 635 nm fluorescence, higher = more signal
Chain of Torsin-1A (Homo sapiens) (O14656 whole entry, looked up): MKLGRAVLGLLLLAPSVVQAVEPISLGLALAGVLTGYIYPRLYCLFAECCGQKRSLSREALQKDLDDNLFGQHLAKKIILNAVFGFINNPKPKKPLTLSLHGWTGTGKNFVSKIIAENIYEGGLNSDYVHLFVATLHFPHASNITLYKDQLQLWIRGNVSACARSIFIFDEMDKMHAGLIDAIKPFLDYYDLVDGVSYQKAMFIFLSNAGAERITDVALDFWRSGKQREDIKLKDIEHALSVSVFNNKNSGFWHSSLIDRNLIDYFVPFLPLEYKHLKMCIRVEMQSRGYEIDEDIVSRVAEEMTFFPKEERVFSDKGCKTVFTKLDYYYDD

Torsin-1A (Homo sapiens) [8] = molecular target: Torsin-1A (Homo sapiens) (UniProt O14656); assay: small-molecule binders of mutant TOR1A in lysate, primary screen, cell lysate, small-molecule microarray, COS7 lysate, 635/667 nm fluorescence (AID 1150); settings: COS7 hTOR1A mutant lysate, 635 nm fluorescence, higher = more signal;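 further: score pools 667 nm emission and signal to noise measuring lysate protein binding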
[9] = tested on: Sonic hedgehog protein (Shh); assay: small-molecule binders of Shh protein, primary screen, biochemical, small-molecule microarray, 635/667 nm fluorescence (AID 1151); settings: small-molecule microarray binding, 635 nm fluorescence; higher = more signal;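 further: Shh protein binding to compounds spotted on small-molecule microarray slides; score combines spot fluorescence intensity with signal-to-noise across triplicate slides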
[10] = E. coli DRC41 culture turbidity changes, primary screen, E. coli filamentation inducer project, strain DRC41, OD650, 48 h (AID 1152);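 further: E. coli MC1000 strain DRC41 lacking acrAB efflux pump and sulA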; settings: E. coli DRC41 (acrAB sulA), higher = more signal, called active from +8 up or from −8 down
[11] = small-molecule binders of probe aLefty1, primary screen, biochemical, small-molecule microarray, 635/667 nm fluorescence (AID 1153); settings: higher = more signal;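 further: score merges spot fluorescence with signal-to-noise ratio from the scanned slide images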
[12] = PSAC antagonists in infected red cells, primary screen, cell-based, P. falciparum Indochina, OD700, 1 h (AID 1154); settings: P. falciparum Indochina infected RBC osmotic lysis, higher = more signal, called active from +8 up or from −8 down
[13] = PSAC antagonists in infected red cells, primary screen, cell-based, P. falciparum Indochina, OD700, 2 h (AID 1155);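 further: lysis reports solute entry through the parasite surface anion channel PSAC; channel blockers reduce lysis of infected cells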; settings: P. falciparum Indochina infected erythrocytes, osmotic lysis OD700; higher = more signal, called active from +8 up or from −8 down
[14] = osmotic lysis modulators in infected erythrocytes, primary screen, PSAC antagonist project, cell-based, P. falciparum Indochina, OD700, 3 h (AID 1156); settings: higher = more signal, called active from +8 up or from −8 down
[15] = PSAC antagonists in infected red cells, primary screen, cell-based, P. falciparum Indochina, OD700, 18 h (AID 1157); settings: P. falciparum Indochina infected erythrocytes, osmotic lysis OD700, 18 h; higher = more signal, called active from +8 up or from −8 down
[16] = modulators of S6 phosphorylation in cells, primary screen, cell-based, A549, cytoblot, luminescence, serum-stimulated (AID 1158); settings: A549 phospho-S6 cytoblot, 5 h, higher = more signal;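 further: serum-stimulated A549 lung adenocarcinoma cells; signal is phosphorylated S6 detected by cytoblot immunostaining with HRP secondary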
[17] = molecular target: NADPH oxidase 2 (Homo sapiens) (UniProt P04839); assay: NOX2-dependent H2O2 signal modulators, primary screen, NOX inhibitor project, cell-based, HEK293-NOX2, PMA-stimulated, Amplex Red fluorescence (AID 1159); settings: 45 min, higher = more signal, called active from +8 up or from −8 down; further: test concentration not given here
Chain of NADPH oxidase 2 (Homo sapiens) (P04839 whole entry, looked up): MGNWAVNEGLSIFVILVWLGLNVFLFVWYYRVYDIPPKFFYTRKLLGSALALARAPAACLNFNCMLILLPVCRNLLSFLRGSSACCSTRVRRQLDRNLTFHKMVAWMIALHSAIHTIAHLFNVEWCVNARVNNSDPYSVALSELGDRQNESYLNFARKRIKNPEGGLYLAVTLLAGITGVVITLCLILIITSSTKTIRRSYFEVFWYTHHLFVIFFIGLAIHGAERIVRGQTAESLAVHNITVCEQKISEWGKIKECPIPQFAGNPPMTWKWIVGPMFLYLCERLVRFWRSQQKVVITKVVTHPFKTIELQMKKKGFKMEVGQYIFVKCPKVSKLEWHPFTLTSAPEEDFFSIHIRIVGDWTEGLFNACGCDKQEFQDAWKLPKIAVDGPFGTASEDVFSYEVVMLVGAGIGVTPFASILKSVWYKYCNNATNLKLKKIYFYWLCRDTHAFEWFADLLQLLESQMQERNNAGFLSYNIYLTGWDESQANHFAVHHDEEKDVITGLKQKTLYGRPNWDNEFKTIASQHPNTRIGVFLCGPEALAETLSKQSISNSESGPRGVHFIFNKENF

[18] = molecular target: NADPH oxidase 4 (Homo sapiens) (UniProt Q9NPH5); assay: NOX4-dependent H2O2 signal modulators, primary screen, NOX inhibitor project, cell-based, HEK293-NOX4, tetracycline-induced, Amplex Red fluorescence (AID 1160); settings: 45 min, higher = more signal, called active from +8 up or from −8 down
Chain of NADPH oxidase 4 (Homo sapiens) (Q9NPH5 whole entry, looked up): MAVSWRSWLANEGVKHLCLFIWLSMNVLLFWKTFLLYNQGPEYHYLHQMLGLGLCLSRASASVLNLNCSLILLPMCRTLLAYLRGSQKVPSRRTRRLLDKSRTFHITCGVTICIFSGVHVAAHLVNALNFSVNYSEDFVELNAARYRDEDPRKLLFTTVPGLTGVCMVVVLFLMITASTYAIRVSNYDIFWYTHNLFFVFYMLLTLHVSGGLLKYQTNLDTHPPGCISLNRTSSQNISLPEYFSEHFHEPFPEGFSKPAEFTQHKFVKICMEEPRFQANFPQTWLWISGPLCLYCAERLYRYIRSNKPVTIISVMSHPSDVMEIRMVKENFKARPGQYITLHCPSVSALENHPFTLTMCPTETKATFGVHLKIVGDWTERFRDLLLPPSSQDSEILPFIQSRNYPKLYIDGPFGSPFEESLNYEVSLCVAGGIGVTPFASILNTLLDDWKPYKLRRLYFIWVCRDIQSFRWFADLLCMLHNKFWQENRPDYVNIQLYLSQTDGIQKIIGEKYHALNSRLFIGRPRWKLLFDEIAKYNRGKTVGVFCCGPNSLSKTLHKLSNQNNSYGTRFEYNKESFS

[19] = molecular target: NADPH oxidase 5 (Homo sapiens) (UniProt Q96PH1); assay: NOX5-dependent H2O2 signal modulators, primary screen, NOX inhibitor project, cell-based, HEK293-NOX5, Amplex Red fluorescence (AID 1161); settings: HEK293-NOX5, ionomycin, 45 min, higher = more signal
Chain of NADPH oxidase 5 (Homo sapiens) (Q96PH1 whole entry, looked up): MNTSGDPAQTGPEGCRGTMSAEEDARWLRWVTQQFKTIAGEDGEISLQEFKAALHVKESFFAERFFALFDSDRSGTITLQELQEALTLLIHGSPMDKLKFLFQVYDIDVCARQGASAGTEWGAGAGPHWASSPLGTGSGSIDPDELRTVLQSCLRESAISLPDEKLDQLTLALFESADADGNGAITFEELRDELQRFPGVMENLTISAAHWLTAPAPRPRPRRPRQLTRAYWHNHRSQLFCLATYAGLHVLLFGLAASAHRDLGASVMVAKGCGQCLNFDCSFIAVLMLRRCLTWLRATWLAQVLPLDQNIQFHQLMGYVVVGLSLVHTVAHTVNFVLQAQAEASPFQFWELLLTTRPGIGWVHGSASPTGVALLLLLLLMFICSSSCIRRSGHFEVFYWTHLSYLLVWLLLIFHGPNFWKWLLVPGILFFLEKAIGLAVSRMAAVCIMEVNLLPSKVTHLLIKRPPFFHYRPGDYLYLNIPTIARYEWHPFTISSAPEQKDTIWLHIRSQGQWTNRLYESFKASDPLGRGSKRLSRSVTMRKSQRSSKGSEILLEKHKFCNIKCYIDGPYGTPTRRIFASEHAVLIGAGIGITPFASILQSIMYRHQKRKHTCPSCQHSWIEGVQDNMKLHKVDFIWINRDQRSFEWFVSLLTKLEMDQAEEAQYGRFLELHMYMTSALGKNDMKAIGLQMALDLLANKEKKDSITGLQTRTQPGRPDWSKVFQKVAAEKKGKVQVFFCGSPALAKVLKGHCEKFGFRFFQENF

[20] = A549 cell viability effects, profiling panel, calcein-AM fluorescence, 48 h, basal (AID 1162); settings: higher = more signal; further: test concentration not given here

Structure (SMILES) | composite z-score [1] | z-score [2] | z-score [3] | z-score [4] | composite z-score [5] | composite z-score [6] | composite z-score (Torsin-1A (Homo sapiens) [7]) | composite z-score (Torsin-1A (Homo sapiens) [8]) | composite z-score [9] | z-score [10] | composite z-score [11] | z-score [12] | z-score [13] | z-score [14] | z-score [15] | z-score [16] | z-score [17] | z-score [18] | z-score [19] | z-score [20]
C[C@@H](OCc1ccccc1)C1NC(=O)[C@@]23C(=O)N[C@@H](Cc4ccccc4)C2[C@H](C)[C@@]2(C)O[C@H]2C3/C=C/C/C=C\CNC(=O)[C@@H]2CCCN2C1=O (stereo not given in full) | -0.13 | -0.866 (inactive) | 2.13 (inactive) | -1.55 (inactive) | -0.9 | -0.192 | -0.0343 | 1.12 | 0.558 | 2.21 (inactive) | -0.239 | 1.49 (inactive) | 0.0899 (inactive) | 0.933 (inactive) | 0.231 (inactive) | 0.663 | -0.0597 (inactive) | 0.397 (inactive) | -0.915 | 0.791
CC(=O)NCCCC[C@@H]1NC(=O)[C@@H]2C[C@H](C(=O)O)[C@H](c3cccc(OCCO)c3)N2C1=O | 0.45 | -0.533 (inactive) | 0.151 (inactive) | -0.741 (inactive) | 0.397 | -0.0403 | 0.911 | 0.903 | 2.12 | 0.733 (inactive) | -0.138 | 0.495 (inactive) | 0.373 (inactive) | -1.49 (inactive) | 0.0814 (inactive) | 0.264 | -1.16 (inactive) | -0.282 (inactive) | -0.948 | 0.0822
COCCOC(=O)N1C(=O)[C@@]2(c3cc(C#CCNC(N)=O)ccc31)[C@H](c1ccccc1OCCO)N1[C@H](c3ccccc3)[C@H](c3ccccc3)OC(=O)[C@H]1[C@@H]2C(=O)Nc1nc2ccccc2s1 | 0.141 | -0.949 (inactive) | 0.0653 (inactive) | 0.178 (inactive) | 0.789 | 0.061 | 0.196 | 0.287 | 0.312 | 2.56 (inactive) | 0.0943 | 2.23 (inactive) | -0.226 (inactive) | 0.653 (inactive) | -0.809 (inactive) | 1.87 | 1.85 (inactive) | 1.5 (inactive) | 1.25 | 0.323
CCOC(=O)C[C@H]1[C@H](OC(=O)c2ccc(-c3ccccc3)cc2)[C@@H](NC(=O)C2CCCCC2)c2cc(OCCCO)ccc2N1C(=O)c1ccc2ccccc2n1 | 0.0447 | -0.0226 (inactive) | 3.51 (inactive) | -0.876 (inactive) | 0.391 | 0.0582 | 0.688 | 0.525 | 0.21 | 2.69 (inactive) | 0.0278 | 1.45 (inactive) | -0.755 (inactive) | -0.0072 (inactive) | -1.16 (inactive) | 1.5 | 1.13 (inactive) | 1.3 (inactive) | 1.94 | 1.23
COCCOC(=O)N1C(=O)[C@@]2(c3ccccc31)[C@H](C(=O)Nc1nc3ccccc3s1)[C@H]1C(=O)O[C@H](c3ccccc3)[C@H](c3ccccc3)N1[C@@H]2c1ccc(O)cc1 | 0.418 | -3.59 (inactive) | -0.199 (inactive) | -0.395 (inactive) | 0.511 | 0.263 | 0.815 | -0.06 | 2.07 | 2.37 (inactive) | 0.577 | 10.9 (active) | 5 (inactive) | 1.67 (inactive) | 2.06 (inactive) | 1.92 | -0.333 (inactive) | -0.395 (inactive) | 1.28 | 0.751
COCCOC(=O)N1C(=O)[C@@]2(c3cc(C#CC4(O)CCCCCC4)ccc31)[C@H](C(=O)NC[C@H](O)c1ccccc1)[C@H]1C(=O)O[C@H](c3ccccc3)[C@H](c3ccccc3)N1[C@@H]2c1ccccc1OCCO | 0.393 | -5.32 (inactive) | -0.203 (inactive) | -0.464 (inactive) | 0.637 | 0.0393 | 0.821 | 0.709 | 1.9 | 1.5 (inactive) | 0.223 | 2.13 (inactive) | 1.55 (inactive) | -0.535 (inactive) | 0.922 (inactive) | 0.632 | 1.82 (inactive) | -0.729 (inactive) | 0.85 | 0.463
C=C(C(=O)CC[C@@H](OC(C)=O)c1ccccc1OCCO)C(C)C | 0.235 | -4.89 (inactive) | 3.88 (inactive) | -1.21 (inactive) | -0.965 | -0.0791 | 0.964 | -0.353 | 1.09 | 1.19 (inactive) | -0.29 | 0.425 (inactive) | 0.279 (inactive) | -1.49 (inactive) | 0.479 (inactive) | -0.258 | 1.24 (inactive) | -0.759 (inactive) | -2.43 | -0.646
CC(C)NC(=O)[C@@H]1c2ccccc2C(=O)N(Cc2cc(F)cc(C(F)(F)F)c2)[C@H]1c1ccc(CO)cc1 | -0.0581 | 0.142 (inactive) | -0.529 (inactive) | -1.08 (inactive) | -0.95 | -0.329 | -0.479 | -0.0988 | -0.72 | 1.39 (inactive) | -0.113 | 2.06 (inactive) | 0.391 (inactive) | 1.47 (inactive) | 0.178 (inactive) | 0.161 | 0.146 (inactive) | 1.08 (inactive) | 0.949 | 1.48
